The source made the active and inactive calls. No rule for the calls is given here.

One may read the inhibition as the percentage by which the read-out fell short of the control.

The target in this assay is Pantothenate synthetase (Mycobacterium tuberculosis (strain ATCC 25618 / H37Rv)) (UniProt P9WIL5). Kind of assay: Recombinant Mtb pantothenate synthetase (PanC) inhibitors, coupled enzyme, confirmatory (AID 375).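 Also: 0% = full reaction with vehicle and 100% = no enzyme background.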 The note with it: coupled enzyme assay; at 10 µM, active compounds read high.
Chain of Pantothenate synthetase (Mycobacterium tuberculosis (strain ATCC 25618 / H37Rv)) (P9WIL5 whole entry, looked up): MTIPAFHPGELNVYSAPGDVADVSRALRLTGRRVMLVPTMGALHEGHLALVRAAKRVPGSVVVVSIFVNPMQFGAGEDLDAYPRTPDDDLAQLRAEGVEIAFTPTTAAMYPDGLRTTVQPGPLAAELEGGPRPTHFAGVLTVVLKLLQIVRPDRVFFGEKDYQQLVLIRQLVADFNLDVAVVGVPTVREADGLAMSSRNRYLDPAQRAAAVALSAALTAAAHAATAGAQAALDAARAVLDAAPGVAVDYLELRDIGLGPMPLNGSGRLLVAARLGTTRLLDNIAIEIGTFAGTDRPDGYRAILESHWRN
Regarding `Cc1ccc(NC(=O)CC2C(=O)NC3CCCCC3N2C(=O)c2ccc(F)cc2)cc1C` (stereo not given), the inhibition is 4% (inactive). In the case of `O=S(=O)(c1cccs1)N1CCN(C/C=C/c2ccccc2)CC1` it was 0% (inactive); in that of `CCOC(=O)C1CCN(C(=O)CSc2cc(=O)n(CC)c3ccccc23)CC1`, 4% (inactive). In the case of `Cc1cccc(-n2ncc3c(NCCCO)ncnc32)c1` it was 2% (inactive); in that of `COc1cccc(-c2nnc(SCC(=O)N3CCCc4ccccc43)o2)c1`, 0% (inactive); in that of `CCCCN(CCCC)CCCOC(=O)c1ccc(N)cc1`, 0% (inactive). In the case of `Cc1ccc2nc(/C(C#N)=N/O)[nH]c2c1` it was 10% (inactive); in that of `c1ccc(-c2noc(C34CC5CC(CC(C5)C3)C4)n2)nc1`, 6% (inactive); in that of `CCc1ccc(C2CC(c3cccc(OC)c3)n3nc(N)nc3N2)cc1` (stereo not given), 3% (inactive). With `CC1=C(C(=O)N2CCOCC2)C(c2ccsc2)C2=C(CCCC2=O)N1` (stereo not given), the inhibition was 0% (inactive). In the case of `Cc1cccc(-c2noc(CCC(=O)Nc3ccccc3)n2)c1` it was 5% (inactive); in that of `CCCCNS(=O)(=O)c1ccc(OC)c2ncccc12`, 3% (inactive); in that of `COc1ccccc1OCCNC(=O)c1cccs1`, 0% (inactive). In the case of `CC(C)(C)N=C1NC(=NC(C)(C)C)c2ccccc21` it was 0% (inactive). In the case of `Cn1c(=O)[nH]c(=O)c2c1nc(N(CCO)Cc1ccccc1)n2Cc1ccccc1Cl` it was 4% (inactive). Consider `CCOc1ccc2[nH]c(=O)c(C(c3nnnn3Cc3ccco3)N3CCC(C)CC3)cc2c1` (stereo not given), for which the inhibition was 0% (inactive). As for `CC1=C(C)C(=O)C(CCCCC#CCCCC#CCO)=C(C)C1=O`, the inhibition is 6% (inactive). Consider `CC(=O)NS(=O)(=O)c1ccc(NC(=O)c2ccccc2F)cc1`, for which the inhibition was 0% (inactive).

Take `COc1ccc(-c2nc(CS(=O)CC(=O)N3CCCC3)c(C)o2)cc1` (stereo not given): the inhibition is 0% (inactive).

For `Cc1c(C(=O)O)oc2ccc(S(=O)(=O)NCc3ccccc3)cc12`, the inhibition is 0% (inactive).

Consider `COc1ccccc1-n1c(SCC(N)=O)nnc1-c1ccccc1`, for which the inhibition was 0% (inactive). In the case of `COc1cccc(N(C(=O)c2ccco2)C(C(=O)NC2CCCC2)c2ccc(N(C)C)cc2)c1` (stereo not given) it was 0% (inactive); in that of `Cc1onc(-c2ccccc2Cl)c1C(=O)NCc1cccnc1`, 0% (inactive); in that of `COc1cccc(Oc2ccc(N)cc2)c1`, 0% (inactive).

Consider `Cc1cc(C)c2c(C)nn(C3CCCCC3)c2n1`, for which the inhibition is 0% (inactive). In the case of `N#CCc1c(C#N)c(N)nc(N2CCN(S(=O)(=O)c3ccccc3)CC2)c1C#N` it was 6% (inactive). In the case of `CC(C)c1ncc(C(O)c2cccc3ccccc23)n1C` (stereo not given) it was 0% (inactive); in that of `CCOC(=O)c1c(C)oc2ccc(O)c(CN(C)C)c12`, 0% (inactive). In the case of `CCc1nnc(NC(=O)NCN2C(=O)C3C4C=CC(C4)C3C2=O)s1` (stereo not given) it was 0% (inactive). For `CC1(C)O[C@@H]2C[C@H]3[C@@H]4C[C@H](F)C5=CC(=O)C=C[C@]5(C)[C@@]4(F)[C@@H](O)C[C@]3(C)[C@]2(C(=O)CO)O1`, the inhibition is 1% (inactive). In the case of `N#C/C(C(=O)N1CCOCC1)=C1/SC(Cc2ccccc2)C(=O)N1c1ccccc1` (stereo not given) it was 0% (inactive). In the case of `CCCCN(CC)CCCNC(=O)c1cc2c(=O)n(C)c3ccccc3c2n1C` it was 0% (inactive); in that of `O=C(O)CCC1(C(=O)O)OCCc2ccccc21` (stereo not given), 8% (inactive); in that of `CC(=O)N1c2c(cc(Br)cc2S(=O)(=O)NCC2COc3ccccc3O2)CC1C` (stereo not given), 2% (inactive).

In the case of `CCSc1cc(C2C(C(=O)OC)=C(C)NC3=C2C(=O)CCC3)c(C)o1` (stereo not given), the inhibition was 0% (inactive). In the case of `COc1ccccc1N(CC(=O)NCc1ccccc1)S(C)(=O)=O` it was 0% (inactive); in that of `Cn1c(=O)[nH]c(=O)c2c1nc(N1CCCCC1)n2CCSc1ncccn1`, 0% (inactive); in that of `CCOc1cc2oc(=O)c3c(c2cc1Cl)CCC3`, 0% (inactive). In the case of `Cc1ccc(-c2cc(C(F)F)nc(N3CCC(C)CC3)n2)cc1` it was 6% (inactive); in that of `OCCOCCN1CCN(C(c2ccccc2)c2ccc(Cl)cc2)CC1` (stereo not given), 1% (inactive).

The record behind these values is PubChem BioAssay.
